Screening results (PubChem)
FBPA Giardia inh – qHTS Assay for Inhibitors of Fructose-1,6-bisphosphate Aldolase from Giardia Lamblia | Potency, µM (series often up to 59.6 µM), inactives show top-dose activity, negative = inhibition, hits mostly inhibitors | 290,000 tested, 0.71% active | purified Giardia FBPA; note: nearly all actives have a fitted effect of over 55% in size
Target sequence (A8B2U2 whole entry, looked up): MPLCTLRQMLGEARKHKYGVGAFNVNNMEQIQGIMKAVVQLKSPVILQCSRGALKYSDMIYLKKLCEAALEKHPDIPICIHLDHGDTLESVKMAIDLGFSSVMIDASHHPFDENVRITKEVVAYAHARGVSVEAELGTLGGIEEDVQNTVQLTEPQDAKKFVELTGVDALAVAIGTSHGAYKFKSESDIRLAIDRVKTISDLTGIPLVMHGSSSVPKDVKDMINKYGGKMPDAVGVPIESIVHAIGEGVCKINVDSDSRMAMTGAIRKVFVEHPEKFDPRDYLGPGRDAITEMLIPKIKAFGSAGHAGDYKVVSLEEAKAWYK
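40 nM FBPA preincubated 10 min at RT with compound (up to 57.5 uM final), then substrate plus GAPDH/TPI/NAD/arsenate coupling and diaphorase/resazurin added. Fluorescence read after 20 min at RT, 525/598 nm.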
LmPK inhibitor – qHTS Assay for Inhibitors of Leishmania Mexicana Pyruvate Kinase (LmPK). 290,000 tested, 0.37% active. purified LmPK, Kinase-Glo ATP luminescence, 1 h. Q27686. Potency, µM (highest dose often 57.5 µM), inactives show at the highest dose activity change, negative = inhibition, usual class: inhibitors
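Purified LmPK (0.1 nM) converted ADP (0.1 mM) to ATP with PEP (0.5 mM) in imidazole buffer pH 7.2 with KCl and MgCl2, 1 h at room temperature. ATP was read by Kinase-Glo luminescence; data normalized to uninhibited and no-enzyme controls.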
AMA1 RON2 block – qHTS for Inhibitors of AMA1-RON; Towards Development of Antimalarial Drug Lead: Primary Screen | Potency, µM (titrated, usually from 58.2 µM), inactives show at the highest dose activity change, negative = inhibition, usual class: inhibitors | Plasmodium falciparum AMA1 (3D7) - RON2 peptide interaction | 360,000 tested, 0.2% active | AlphaScreen AMA1-biotinylated RON2 peptide binding;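 note: 0% = vehicle wells and -100% = peptide control; nearly all actives have a fitted effect of over 45% in size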
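AMA1 (3D7) with his tag at 25 nM final met compounds first, then biotinylated RON2 peptide at 25 nM; detection used donor plus acceptor beads, 10 µg/mL apiece, read by AlphaScreen after 30 min at room temperature.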
AmpC inh no detg – qHTS Inhibitors of AmpC Beta-Lactamase (assay without detergent) | P00811 | AmpC nitrocefin hydrolysis, absorbance 480 nm, 0.0001% Triton | Potency, µM (highest dose often 57.1 µM), without a hit: at the highest dose activity change, negative = inhibition, actives largely listed as inhibitors | 330,000 tested, 0.52% active | AID 485341, 2010;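 note: plate controls were no compound for no effect and no enzyme for full effect; nearly all actives have a fitted effect of over 20% in size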
Target sequence (P00811 whole entry, looked up): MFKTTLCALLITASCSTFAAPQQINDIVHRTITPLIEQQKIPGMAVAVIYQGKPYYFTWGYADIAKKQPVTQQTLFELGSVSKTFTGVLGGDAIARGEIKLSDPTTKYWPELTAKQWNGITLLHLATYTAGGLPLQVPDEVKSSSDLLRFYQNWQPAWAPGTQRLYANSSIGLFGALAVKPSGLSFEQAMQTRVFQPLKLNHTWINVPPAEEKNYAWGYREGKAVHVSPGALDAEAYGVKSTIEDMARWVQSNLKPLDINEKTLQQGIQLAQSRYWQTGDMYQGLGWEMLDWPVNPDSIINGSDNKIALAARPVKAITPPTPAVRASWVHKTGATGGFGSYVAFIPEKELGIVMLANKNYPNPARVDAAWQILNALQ
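20 mM phosphate pH 7.0 + 0.01% (detergent screen) or 0.0001% Triton X-100; 5.3 nM AmpC reagent; cpd preinc 15 min RT; nitrocefin (800 uM stock) to start; A480 q20 s × 4 min; Activity was normalised to no-enzyme and no-compound control wells.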
AmpC inh detg – qHTS Inhibitors of AmpC Beta-Lactamase (assay with detergent); P00811; AmpC hydrolysis of nitrocefin, absorbance 480 nm, 0.01% Triton; Potency, µM (series often up to 114 µM), inactives show at the top dose activity change, negative = inhibition, hits mostly inhibitors; 370,000 tested, 0.041% active;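 note: 0% = no-compound wells and -100% = no-enzyme wells; nearly all actives have a fitted effect of over 25% in size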
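20 mM phosphate pH 7.0 + 0.01% (detergent screen) or 0.0001% Triton X-100; 5.3 nM AmpC reagent; cpd preinc 15 min RT; nitrocefin (800 uM stock) to start; A480 q20 s × 4 min; Activity was normalised to no-enzyme and no-compound control wells.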
Active calls of the source: *; ? = inconclusive; . = no result given; [ ] = remark or other dose. The list is not random: actives were taken first. Their share in the collection is about 1.3%. Calls come from the whole dose curve; as a rule, active = well fitted curve in the direction sought with a large enough effect; inconclusive = small, poorly fitted or top-dose-only effect, or another doubt; inactive = no such curve, though single readings can be large; an effect the other way counts as inactive or inconclusive. Unless noted, % is set by controls: 0 for no effect and ±100 for the full control effect; potency is the fitted concentration of half-maximal effect.

SMILES	FBPA Giardia inh	LmPK inhibitor	AMA1 RON2 block	AmpC inh no detg	AmpC inh detg
Cc1scc(-c2n[nH]c(=S)n2C(C)c2ccccc2)c1C (configuration not stated)	0%	13µM*	39%	-5%	4%
Nc1nc(SCC(=O)Nc2ccccc2)nc2nc3c(cc12)CCCC3	0%	1%	0%	16µM*	-4%
CC1CCc2nn(CC(=O)NCCN3CCOCC3)cc2C1 (configuration not stated)	1%	-8%	-1%	11µM*	0%
O=C1C(c2c(O)[nH]c3ccccc23)=Nc2ccccc21	1%	?	-1%	-18%	-4%
Cn1c(=O)c(-c2cc(F)cc(F)c2)nc2cnc(N3CCNCC3)nc21	0%	.	.	.	.
CC(C)N1CC(=O)N2CSCC2C1=O (configuration not stated)	.	.	0%	.	.
CCOC(=O)c1oc2ccccc2c1NC(=O)c1ccc(Cl)s1	4%	1%	2%	7.1µM*	?
COc1ccc(C(=O)COC(=O)c2cccnc2Cl)c(OC)c1	-6%	-3%	1%	-27%	-5%
Cc1cc(C)n2nc(S(=O)(=O)NC3CCCCC3)nc2n1	6%	-2%	-4%	2.5µM*	-10%
CC1CCCCN1C(=O)c1cc(-c2ccc(Br)cc2)on1 (configuration not stated)	.	.	.	.	23%
O=C(CN1c2ccccc2S(=O)(=O)c2ccccc21)Nc1ccccc1Cl	.	.	.	.	0%
Cc1cc(/C=N/n2c(COc3ccccc3)nc3ccccc3c2=O)c(O)c([N+](=O)[O-])c1	8%	-15%	?	20µM*	?
Oc1[nH]c2ccccc2c1N=NC(=S)NCCc1ccccc1	3%	2%	-5%	25µM*	?
COc1ccc(/C=C/c2cc(C(=O)O)c3ccccc3n2)cc1	-25%	11µM*	9%	-6%	-4%
Cc1cc(C)c2nc(-c3ccccn3)cc(C(=O)NCc3ccc(S(N)(=O)=O)cc3)c2c1	0%	-1%	9%	-5%[2.29 µM]	-9%
C/C(CCc1ccco1)=N\NC(=O)CNc1cccc2ccccc12	20µM*	13%[11.5 µM]	0%	-22%	-6%
Cc1cccc(NC(=O)C(NS(=O)(=O)c2ccc3c(c2)CCC(=O)N3)c2ccccc2)n1 (configuration not stated)	-19%	4%	14%	25µM*	-6%
CC(C)CNS(=O)(=O)c1ccc(CCC(=O)N2CCOCC2)cc1	1%	-8%	-10%	0.22µM*	4%
Cc1ccc(NC(=O)Cn2c(/C=C/c3ccccc3)nc3ccccc32)cc1C	6%	5%	-2%	8.9µM*	4%
O=C(OCc1cc(=O)n2c(n1)sc1ccccc12)c1cccc(O)c1	-1%	-5%	-10%	-38%	-2%
CCC/C=C/c1ccc(CN2C(C)C(=O)N(Cc3cn(CCC4OCCCO4)nn3)CCS2(=O)=O)cc1 (configuration not stated)	.	.	1%	.	.
O=C1C(NS(=O)(=O)c2cccs2)=C(N2CCN(c3cccc(C(F)(F)F)c3)CC2)C(=O)c2ccccc21	?	-11%	10µM*	-58%	-11%
CC(C)NC(=O)c1ccc2c3n(nc2c1)-c1ccccc1CO3	6%	13µM*	-5%	-12%	-8%
Cc1cccc(NC(=S)N/N=C/c2c[nH]c3ccccc23)c1	7%	3%	82%[11.6 µM]	16µM*	-7%
Cc1sc2nc(C(C)C)nc(SCC(=O)NC3CC3)c2c1C	10%	3%	5%	-13%	14µM*
SMILES	FBPA Giardia inh	LmPK inhibitor	AMA1 RON2 block	AmpC inh no detg	AmpC inh detg
COc1ccccc1NC1=C(NC(C)=O)C(=O)c2ccccc2C1=O	11µM*	-24%	16%	-9%	3%
O=C(N/N=C/c1ccc(Sc2ccccn2)o1)c1cc2ccccc2cc1O	1%	-10%	55%	18µM*	1%
CC(C)C[C@@H]1COc2cc(N3CCSCC3)ccc2S(=O)(=O)N1	.	.	9%	.	.
O=Nc1c(-c2c(O)[nH]c3cc(Br)ccc23)[nH]c2ccccc12	-30%	-28%	10µM*	5.6µM*	?
Cc1nn(S(=O)(=O)c2ccc(C(C)C)cc2)c(C)c1S(=O)(=O)N1CCCCC1	.	.	.	.	16%
CC(=O)C(Cc1ccccc1)NC(=O)COC(=O)c1cc(S(=O)(=O)N2CCOCC2)ccc1F (configuration not stated)	.	.	-10%	.	.
CC1CCCCC1NC(=O)Cc1ccc(S(=O)(=O)N2CCOCC2)s1 (configuration not stated)	.	.	9%	35µM*	?
O=C1c2ccccc2-c2cccc(NS(=O)(=O)c3ccc(C(F)(F)F)cc3)c21	0%	-2%	-12%	5.6µM*	6%
O=[N+]([O-])c1ccccc1/C=N/N1CCN(Cc2ccccc2)CC1	5%	4%	28µM*	0%	-10%
O=C(CSc1nnc(SCc2ccccc2)s1)N/N=C/C=C/c1ccco1	-21%	1%	13%	11µM*	?
CN(CCOc1ccc(Cl)cc1)C(=O)c1cc(-c2ccco2)nc2ccccc12	.	.	-8%	18%	?
CCCc1cnc2c(c1SCC(=O)N(C)c1ccccc1)c(=O)n(C)c(=O)n2C	.	.	.	.	1%
CCOC(=O)c1ccccc1NC(=O)Cn1ccn2nc(-c3ccc(OCC)cc3)cc2c1=O	.	.	.	.	-1%
Cc1cc(C(=O)Nc2ccc(N3CCOCC3)cc2)c2ccccc2n1	-4%	-3%	-24%	12%	8%
O=c1c(C=NCCN2CCNCC2)c(-c2ccccc2)[nH]n1-c1ccc([N+](=O)[O-])cc1	5%	1%	.	10%	-3%
Cc1ccc2[nH]c(=O)c(CN(Cc3ccccc3)C(=S)NCCCN(C)C)cc2c1	-5%	16µM*	5%	-19%	-8%
COCCOC(=O)CSc1ncccc1-c1nc2cc(C)c(C)cc2[nH]1	-21%	14µM*	8%	32%	3%
Cc1ccccc1C(=O)N/N=C/c1ccccn1	6%	-9%	105%	-24%	-4%
c1ccc2c(c1)ncn2-c1cncnc1	.	.	-1%	.	.
CCOC(=O)C1(C)CCCN(C(=O)c2cccc3ccccc23)C1 (configuration not stated)	.	.	-5%	.	.
CCC1(C)Cc2c(sc3nc(SCC(=O)O)[nH]c(=O)c23)CO1 (configuration not stated)	3%	18µM*	-3%	-16%	6%
CC(Nc1ccc2ccccc2c1)C(=O)N/N=C/c1ccncc1 (configuration not stated)	.	.	-1%	-16%	?
Cc1ccc(F)c(S(=O)(=O)NC(=O)C2(C)CCN2C(=O)CC2CCCCC2)c1 (configuration not stated)	.	.	-5%	.	.
O=C(Nc1ccccc1Cl)NC1CCCCCCC1	.	1%	1%	35µM*	3%
CCOc1ccc(-c2c(C(=O)N/N=C/c3cccc(Br)c3)nnn2-c2nonc2N)cc1	.	-2%	41%	16µM*	1%
N#CCC(=O)Nc1ccc(C(=O)OCC(=O)N=c2sccn2Cc2ccccc2Cl)cc1	.	.	4%	10µM*	-14%
